According to PubChem BioAssay (NCATS):
Inconclusive results are not listed. Unless noted, calls follow the shape of the dose curve; as a rule, active = well fitted curve in either direction with a large enough effect (not every such curve was filed as active); inconclusive = small, poorly fitted or top-dose-only effect, or another doubt; inactive = flat fitted curve, though single readings scatter.

Legend:
[1] = AP1 Signaling Pathway (AID 357); conditions: ME-180 AP-1-bla reporter, EGF-induced, beta-lactamase ratio, 5 h; at 17.2 µM (top of the series) unless noted;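 also: ME-180 reporter cells stimulated with EGF at its EC50 level; % is scaled to controls: 0 for no effect and ±100 for the full control effect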
Outline: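 A ratiometric CCF4 readout (405 nm excitation; 460 and 530 nm emission) quantified AP-1-driven beta-lactamase in ME-180 cells after 5 h with compound and EC50 EGF; AC50 values were derived for activators and inhibitors.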

[2] = NFAT Signaling Pathway (AID 444); conditions: Jurkat NFAT-bla M1, carbachol, beta-lactamase ratio, 5 h; at 17.2 µM (top of the series) unless noted;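 also: carbachol stimulus at about its EC50 of 1 µM final; % is scaled to controls: 0 for no effect and ±100 for the full control effect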
Outline: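 Read-out: CCF4 FRET ratio (460 nm/530 nm) after 1 h RT dye loading, used for %activity and AC50 from titration series. Cells: Jurkat NFAT-β-lactamase/M1 line, treated with compound plus 1 uM carbachol for 5 h, 37 °C.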

[3] = Stat Signaling Pathway (AID 446); conditions: ME-180 SIE beta-lactamase reporter, IL-6 stimulated, 5 h; at 17.2 µM (top of the series) unless noted;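 also: ME-180 cervical cancer cells given 40 pM IL-6 alongside compound; SIE-controlled beta-lactamase reporter measured as 460/530 nm FRET emission ratio; % is scaled to controls: 0 for no effect and ±100 for the full control effect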
Outline: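 Reporter line: ME-180 cervical carcinoma, SIE-beta-lactamase. Treatment: compound with 40 pM IL-6, 5 hrs, 37 C, in low-serum OPTI-MEM with 10 mM HEPES pH 7.3. Detection: 460/530 nm fluorescence.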

[4] = molecular target: Glucocorticoid receptor (Homo sapiens) (UniProt P04150); assay: GR-GFP Redistribution (AID 450;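 active = compounds whose dose series gives a full or clear partial fitted curve of increased nuclear translocation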; also: potency is read from the fitted curve at half-maximal effect)
Glucocorticoid receptor (Homo sapiens), sequence (P04150 whole entry, looked up): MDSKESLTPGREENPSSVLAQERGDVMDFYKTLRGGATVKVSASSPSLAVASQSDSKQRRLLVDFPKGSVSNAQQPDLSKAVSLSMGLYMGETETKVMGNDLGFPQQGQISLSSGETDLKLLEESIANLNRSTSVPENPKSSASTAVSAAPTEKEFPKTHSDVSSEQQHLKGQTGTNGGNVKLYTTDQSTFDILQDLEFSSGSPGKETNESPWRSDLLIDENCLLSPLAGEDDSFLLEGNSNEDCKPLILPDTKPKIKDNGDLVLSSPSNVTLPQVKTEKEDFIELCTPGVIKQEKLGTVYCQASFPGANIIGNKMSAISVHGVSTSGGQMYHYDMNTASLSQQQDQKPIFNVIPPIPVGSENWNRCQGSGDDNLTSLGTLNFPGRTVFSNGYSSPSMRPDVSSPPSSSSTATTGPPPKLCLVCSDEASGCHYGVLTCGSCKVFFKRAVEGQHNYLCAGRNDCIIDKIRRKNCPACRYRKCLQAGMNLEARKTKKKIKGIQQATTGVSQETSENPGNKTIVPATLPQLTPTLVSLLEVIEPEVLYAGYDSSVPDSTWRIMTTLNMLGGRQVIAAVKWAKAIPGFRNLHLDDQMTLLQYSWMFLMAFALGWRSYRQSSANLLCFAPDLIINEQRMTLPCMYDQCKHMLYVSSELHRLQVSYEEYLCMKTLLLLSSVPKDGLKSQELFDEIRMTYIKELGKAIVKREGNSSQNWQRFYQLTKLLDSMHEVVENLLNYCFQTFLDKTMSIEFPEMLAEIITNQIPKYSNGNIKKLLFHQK

CC1(C)Cc2c(sc3nc4n(c(=O)c23)CCC4)CO1
inactive: activity change, negative = inhibition [1] -2.8% | activity change, negative = inhibition [2] 2.28% | activity, negative = inhibition [3] -2.43% | Potency [4] > 20.6 µM

Cc1ccc(Cn2ncc3c(N4CCOCC4)ncnc32)cc1
inactive: activity change, negative = inhibition [1] -2.95% | activity change, negative = inhibition [2] 19.3% | activity, negative = inhibition [3] 3.94% | Potency [4] > 20.6 µM

CN(C)S(=O)(=O)Nc1ccc(NS(=O)(=O)N(C)C)c(S(=O)(=O)c2ccccc2)c1
inactive: activity change, negative = inhibition [1] -9.87% | activity change, negative = inhibition [2] -5.57% | activity, negative = inhibition [3] 21.4% | Potency [4] > 20.6 µM

Cc1cccc(NC(=O)c2cc(N3CCOCC3)nc3ccccc23)c1
inactive: activity change, negative = inhibition [1] -7.76% | activity change, negative = inhibition [2] 28.7% | activity, negative = inhibition [3] -0.239% | Potency [4] > 20.6 µM

Cc1ccc(OCC(=O)NCC(=O)n2nc(C)cc2C)cc1
inactive: activity change, negative = inhibition [1] -4.61% | activity change, negative = inhibition [2] -11.6% | activity, negative = inhibition [3] -3.12% | Potency [4] > 20.6 µM

Cc1nn(CC(=O)NCCN2CCOCC2)c(=O)c2ccccc12
inactive: activity change, negative = inhibition [1] 5.98% | activity change, negative = inhibition [2] 20% | activity, negative = inhibition [3] 8.76% | Potency [4] > 20.6 µM

O=C(C(c1ccccc1)N1CCOCC1)N1CCOCC1 (centres undefined)
inactive: activity change, negative = inhibition [1] 27.9% | activity change, negative = inhibition [2] 7.74% | activity, negative = inhibition [3] 13.8% | Potency [4] > 20.6 µM

COC(=O)C1=C(C)OC(N)=C(C#N)C1c1ccc(OC)c(OC)c1OC (centres undefined)
inactive: activity change, negative = inhibition [1] 11.2% | activity change, negative = inhibition [2] -15.6% | activity, negative = inhibition [3] 8.15% | Potency [4] > 20.6 µM

N#C/C(=C\c1c(N2CCC(C(N)=O)CC2)nc2ccccn2c1=O)S(=O)(=O)c1ccccc1
inactive: activity change, negative = inhibition [1] -8.19% | activity change, negative = inhibition [2] 29.6% | activity, negative = inhibition [3] -1.65% | Potency [4] > 20.6 µM

Cn1c(/C(C#N)=C/Nc2ccccn2)nc2ccccc21
inactive: activity change, negative = inhibition [1] -8.79% | activity change, negative = inhibition [2] -5.83% | activity, negative = inhibition [3] 8.51% | Potency [4] > 20.6 µM

Nc1cccc(C(=O)O)c1
inactive: activity change, negative = inhibition [1] 8.42% | activity change, negative = inhibition [2] 20.2% | activity, negative = inhibition [3] 4.89% | Potency [4] > 20.6 µM

CC1(C)Cc2[nH]c(=S)c(C#N)cc2CO1
inactive: activity change, negative = inhibition [1] 8.31% | activity change, negative = inhibition [2] -8.3% | activity, negative = inhibition [3] 27.9% | Potency [4] > 20.6 µM

OCCOCCNc1ncnc2c1cnn2-c1ccccc1
inactive: activity change, negative = inhibition [1] 7% | activity change, negative = inhibition [2] 1.59% | activity, negative = inhibition [3] -1.47% | Potency [4] > 20.6 µM

N#Cc1c(N)sc(=S)c2c1CCCCC2
inactive: activity change, negative = inhibition [1] 10.8% | activity change, negative = inhibition [2] -12.9% | activity, negative = inhibition [3] -20.4% | Potency [4] > 20.6 µM

Cc1ccc(-n2c(N)c(C(N)=O)sc2=S)cc1
inactive: activity change, negative = inhibition [1] 6.9% | activity change, negative = inhibition [2] 9.14% | activity, negative = inhibition [3] -24.5% | Potency [4] > 20.6 µM

Cc1cc(CCC(=O)O)c(C)cc1CCC(=O)O
inactive: activity change, negative = inhibition [1] 14.2% | activity change, negative = inhibition [2] 2.85% | activity, negative = inhibition [3] 7.37% | Potency [4] > 20.6 µM

O=C1NC2c3ccccc3C(=O)N2c2c1cnn2-c1ccccc1 (centres undefined)
inactive: activity change, negative = inhibition [1] -6.7% | activity change, negative = inhibition [2] -1.9% | activity, negative = inhibition [3] -7.17% | Potency [4] > 20.6 µM

COCc1cc(=O)[nH]c(Nc2nc3ccccc3o2)n1
inactive: activity change, negative = inhibition [1] 20.9% | activity change, negative = inhibition [2] -12.8% | activity, negative = inhibition [3] 1.07% | Potency [4] > 20.6 µM

CCOC(=O)c1c(C)n(C)c2ccc(O)c(S(=O)(=O)c3ccccc3)c12
inactive: activity change, negative = inhibition [1] -9.19% | activity change, negative = inhibition [2] 2.35% | activity, negative = inhibition [3] 11.2% | Potency [4] > 20.6 µM

CCN=C1SC(C(=O)Nc2ccc(Cl)c(Cl)c2)CC(=O)N1CC (centres undefined)
inactive: activity change, negative = inhibition [1] -19.4% | activity change, negative = inhibition [2] 10.1% | activity, negative = inhibition [3] 4.81% | Potency [4] > 20.6 µM

Cc1ccc(S(=O)(=O)NC(=O)Nc2ncc3c(n2)CC(c2ccco2)CC3=O)cc1 (centres undefined)
inactive: activity change, negative = inhibition [1] -9.62% | activity change, negative = inhibition [2] 7.22% | activity, negative = inhibition [3] -2.33% | Potency [4] > 20.6 µM

O=C(NCc1ccccn1)c1ccc(=O)oc1
inactive: activity change, negative = inhibition [1] 5.8% | activity change, negative = inhibition [2] -2.94% | activity, negative = inhibition [3] 8.81% | Potency [4] > 20.6 µM

CC(C)Cn1cnc2c(c1=O)c1nc3ccccc3nc1n2Cc1ccc2c(c1)OCO2
inactive: activity change, negative = inhibition [1] -7.49% | activity change, negative = inhibition [2] 8.7% | activity, negative = inhibition [3] -6.69% | Potency [4] > 20.6 µM

COc1cc(C(=O)Nc2ccc(O)cc2C(=O)O)ccc1OC(C)=O
inactive: activity change, negative = inhibition [1] -6.46% | activity change, negative = inhibition [2] 22.4% | activity, negative = inhibition [3] 6.09% | Potency [4] > 20.6 µM

Cc1onc(-c2ccccc2Cl)c1C(=O)N1CCN(c2nc3ccccc3s2)CC1
inactive: activity change, negative = inhibition [1] -24.2% | activity change, negative = inhibition [2] -4.08% | activity, negative = inhibition [3] -3.09% | Potency [4] > 20.6 µM

CN(C)c1ccc(C=NCCC2(O)CCOC(C)(C)C2)cc1 (centres undefined)
inactive: activity change, negative = inhibition [1] 0.733% | activity change, negative = inhibition [2] 4.94% | activity, negative = inhibition [3] -0.198% | Potency [4] > 20.6 µM
